PLK1 PBD inh = qHTS for Inhibitors of PLK1-PDB (polo-like kinase 1 - polo-box domain): Primary Screen; Potency, µM, for inactives: max response, negative = inhibition, most hits filed as inhibitors; 360,000 compounds, 2.8% hits; Serine/threonine-protein kinase PLK1 (Homo sapiens), P53350; Plk1 PBD binding of FITC phosphopeptide, fluorescence polarization; also: series mostly up to about 57 µM; nearly all actives have a fitted effect of over 65% in size
Sfp inh = qHTS Assay for Inhibitors of Bacillus subtilis Sfp phosphopantetheinyl transferase (PPTase); Biochemical Sfp PPTase activity, qHTS; Potency, µM, inactives show largest response in the series, negative = inhibition, hits mostly inhibitors; 310,000 compounds, 3.5% hits; AID 1490, 2009;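 also: the enzyme is Sfp with the accession as filed and its product quenches rhodamine fluorescence; 0% = enzyme reaction without inhibitor and -100% = no enzyme wells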
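Sfp 15 nM + cpd, 15 min RT; start w/ rhodamine-CoA 5 uM, BHQ-2-YbbR 12.5 uM (final); 50 mM Hepes pH 7.6, 10 mM MgCl2, 0.01% NP-40, 0.01% BSA; read 525/598 nm at 0 and 30 min.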
Gal4-VP16 FLuc = VP16 counterscreen qHTS for inhibitors of ROR gamma transcriptional activity; Potency, µM (doses to about 53.6 µM), for the others: top-dose activity, negative = inhibition, actives largely listed as inhibitors; AID 2546, 2010; Drosophila S2 Gal4-VP16 UAS-luciferase, luminescence, 20 h; 310,000 compounds, 3.5% hits;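 also: Gal4-VP16 expression switched on by copper sulfate through the metallothionein promoter; nearly all actives have a fitted effect of over 50% in size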
ALDH1A1 inh = qHTS Assay for Inhibitors of Aldehyde Dehydrogenase 1 (ALDH1A1); Aldehyde dehydrogenase 1A1 (Homo sapiens), P00352; Potency, µM (highest dose often 75.3 µM), without a hit: at the top dose activity, negative = inhibition, actives largely listed as inhibitors; 220,000 compounds, 7.3% hits; Purified ALDH1A1, NADH fluorescence, propionaldehyde substrate; active = well fitted inhibition curve with a large enough effect, not every such curve was filed as active; inconclusive = small, poorly fitted or top-dose-only effect, or another doubt; inactive = no such curve, though single readings can be large or run the other way;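 also: plate controls were no enzyme wells and a reference inhibitor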
Target sequence (P00352 whole entry, looked up): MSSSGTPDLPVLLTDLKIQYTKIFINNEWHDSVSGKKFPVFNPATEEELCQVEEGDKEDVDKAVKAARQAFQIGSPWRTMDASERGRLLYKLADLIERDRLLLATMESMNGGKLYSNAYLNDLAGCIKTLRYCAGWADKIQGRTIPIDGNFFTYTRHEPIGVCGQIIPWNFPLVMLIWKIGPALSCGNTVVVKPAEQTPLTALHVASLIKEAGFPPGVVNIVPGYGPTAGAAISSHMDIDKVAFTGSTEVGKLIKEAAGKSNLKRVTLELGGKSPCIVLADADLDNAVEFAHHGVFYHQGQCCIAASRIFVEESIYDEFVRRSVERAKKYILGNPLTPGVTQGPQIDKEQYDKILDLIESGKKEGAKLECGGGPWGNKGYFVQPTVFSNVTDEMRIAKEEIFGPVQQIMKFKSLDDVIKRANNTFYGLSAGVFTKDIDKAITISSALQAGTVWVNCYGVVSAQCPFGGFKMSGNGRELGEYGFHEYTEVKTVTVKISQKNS
RORg inh = qHTS for inhibitors of ROR gamma transcriptional activity | Nuclear receptor ROR-gamma (Mus musculus), P51450 | Drosophila S2 Gal4-RORgamma UAS-luciferase reporter, 20 h | Potency, µM (doses to about 53.6 µM), for inactives: top-dose activity change, negative = inhibition, most hits filed as inhibitors | 310,000 compounds, 5.4% hits; also: nearly all actives have a fitted effect of over 60% in size
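Read-out: Photinus luciferase luminescence; inhibitors lower reporter signal. Insect Schneider cells with Gal4-ROR gamma fusion under metallothionein promoter, UAS reporter; 700 uM final copper sulfate induction, 20 hr, ambient temperature.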
* marks the source's active call; other numbers are inactive results; u = inconclusive; x = no result given; [ ] = another dose, or the depositor's remark. The list is not random: actives were taken first. Their share in the collection is about 12%. Unless noted, calls follow the shape of the dose curve; as a rule, active = well fitted curve in the direction sought with a large enough effect; inconclusive = small, poorly fitted or top-dose-only effect, or another doubt; inactive = no such curve, though single readings can be large; an effect the other way counts as inactive or inconclusive. Unless noted, % is scaled to controls: 0 for no effect and ±100 for the full control effect; potency is read from the fitted curve at half-maximal effect.

SMILES	PLK1 PBD inh	Sfp inh	Gal4-VP16 FLuc	ALDH1A1 inh	RORg inh
COc1ccc(/C(C)=N/Nc2nc3ccccc3nc2C)cc1	-20.6%	25.1µM*	12.6µM*	x	2.51µM*
CCOC(=O)c1c(NC(=O)CN(C)C2CCN(C)CC2)sc(C(=O)Nc2ccccc2)c1C	5.2%	u	-14.3%	u	-20.9%
O=C(O)c1ccccc1[N+](=O)[O-]	x	x	6.8%	3.3%	10.5%
CCCN1CCC(C(=O)NC(c2ccc(Cl)cc2)c2ccsc2)CC1 (stereo not given)	0.7%	x	x	x	x
S=c1[nH]nc(-c2ccncc2)n1/N=C/c1ccccc1	-10.9%	-7.0%	u	u	u
O=c1[nH]nc(Cc2ccc(-c3ccc(Cl)cc3)o2)c2ccccc12	-7.6%	56.2µM*	u	u	u
O=C1Nc2ccccc2-c2nnnn2C1N1CCCCC1 (stereo not given)	-4.4%	x	x	x	x
Cc1nc(C)c(-c2csc(NCc3ccco3)n2)s1	-15.0%	-2.4%	-25.5%	-1.9%	11.7%
Nc1ccc(N2CCCC2)c(S(=O)(=O)Nc2cccc(C(F)(F)F)c2)c1	4.74µM*	x	x	x	x
COc1ccc(Sc2cc(C(F)(F)F)nc(-c3ccccn3)n2)cc1	-7.6%	0.2%	11.2µM*	-6.3%	3.98µM*
COC(=O)CSc1cnc2ccccc2n1	-6.9%	11.7%	0.9%	-2.3%	-9.0%
O=C(O)C1CCCCC1C(=O)Nc1nc(-c2ccc(Cl)s2)cs1 (stereo not given)	u	22.4µM*	7.0%	-132.5%	6.9%
Cc1ccc(C(=O)NC(=S)Nc2ccc(CN3CCCCC3)cc2)c(C)c1	-4.8%	8.9%	u	-9.0%	12.6µM*
CCNC(=S)N/N=C/c1cc(C)n(-c2ccc(Cl)cc2)c1C	-4.7%	u	5.01µM*	-1.0%	1.41µM*
CC1CCCCN1C(=O)C1COc2ccccc2O1 (stereo not given)	-4.3%	13.8%	-2.7%	x	-12.0%
CCOC(=O)Cc1cnc(NC(=O)CSc2nc(N)cc(=O)[nH]2)s1	16.8µM*	14.2%	7.7%	3.0%	7.8%
Cc1ccccc1-n1c(N)c(C(=O)Nc2ccc(F)cc2)sc1=S	u	u	-5.6%	20µM*	-21.8%
O=C(Nc1ccccc1)N1CC2(CCN(C(=O)c3cc(C(F)(F)F)cc(C(F)(F)F)c3)CC2)C1	x	0.9%	-4.1%	-2.8%	-5.2%
CCOC(=O)N/N=C/c1cn(CCCOc2ccccc2)c2ccccc12	1.5%	2.4%	-21.5%	9.1%	5.1%
COc1ccc(-c2nc3c(c4c2C[C@H](c2ccccc2)OC4)CN(C(=O)NCc2ccco2)CC3)c(C)c1	x	8.1%	x	1.78µM*	x
COc1ccccc1C(=O)NCC(=O)NNc1ncnc(N)c1[N+](=O)[O-]	x	7.08µM*	-6.7%	13.2%	15.2%
CCN(CC)CCNCc1ccc(-c2ccc(Cl)cc2)o1	-1.8%	-2.1%	0.3%	-0.1%	7.94µM*
COc1ccc(OC)c(Nc2nc(NCc3ccco3)c3ccccc3n2)c1	0.7%	u	u	x	3.9%[1.91 µM]
c1ccc(-c2csc3nnc(SCc4ccc5c(c4)OCO5)n23)cc1	21.2µM*	20.7%	u	u	-14.1%
COc1ccc(C)cc1NC(=O)CCN1CCN(C/C=C/c2ccccc2)CC1	-0.3%	11.2%	-5.3%	x	-4.1%[1.91 µM]
SMILES	PLK1 PBD inh	Sfp inh	Gal4-VP16 FLuc	ALDH1A1 inh	RORg inh
CS(=O)(=O)Nc1cccc(-c2ccc3ncnc(NCc4cccs4)c3c2)c1	x	23.9%	4.8%	-4.3%	u
C=CCN(C(=O)CSc1nc2ccsc2c(=O)n1Cc1ccccn1)c1ccccc1	-5.8%	-5.0%	8.4%	u	40.9%
CCOC(=O)C(C)Sc1ncc(OC)c(Sc2ccc(Cl)cc2)n1 (stereo not given)	-2.0%	-6.0%	2.5%	-10.1%	-1.4%
CN(C)c1ncc2nc(-c3ccc(Cl)cc3)c(=O)n(C)c2n1	x	13.6%	-13.0%	u	7.5%
NC(=O)CCS(=O)(=O)c1ccc(Cl)cc1	-8.9%	12.6%	-2.9%	14.9%	-12.1%
COc1ccc(C2/C=C\CN(C(=O)C3CC3)[C@H](Cc3ccccc3)C(=O)N2Cc2ccc(F)cc2)cc1 (stereo not given in full)	-1.6%	-2.3%	-19.7%	x	11.2µM*
O=C(COC(=O)/C=C/c1ccco1)NCc1ccccc1	-15.6%	6.2%	-0.8%	-7.9%	-9.4%
COc1ccc(C(=O)c2ccccc2)c(O)c1O	x	56.2µM*	-5.2%	-3.4%	-37.0%

Screening results as filed in PubChem BioAssay.
